# Data from PubChem BioAssay (NCATS).
# Records with an inconclusive call do not appear. Activity calls are given as the source filed them. Calls follow the shape of the dose curve; as a rule, active = well fitted inhibition curve with a large enough effect; inconclusive = small, poorly fitted or top-dose-only effect; inactive = flat fitted curve, though single readings scatter.
# System: AS120
# Assay: qHTS profiling for inhibitors of Plasmodium falciparum proliferation (AID 504749); also: nearly all actives have a fitted effect of over 60% in size;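 as to activity, negative = inhibition: 0% = DMSO vehicle and full inhibition = artemisinin control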
# Details: P. falciparum in erythrocytes, SYBR Green DNA, 72 h; series mostly up to 28.7 µM; activity, negative = inhibition: at the top concentration
# Procedure, shortened: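 Fluorescence of SYBR Green-bound parasite DNA, read at 485/535 nm, served as the growth measure. Infected erythrocytes were cultured with compound 72 h; artemisinin (0.29 uM) and DMSO wells defined the normalization range.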
# Potency is read from the fitted curve at half-maximal effect.
Structure (SMILES),Potency,"activity, negative = inhibition"
C[C@@H](NCCCc1cccc(C(F)(F)F)c1)c1cccc2ccccc12,3.98 µM (active),–
COc1cc(NCc2ccc3nc(N)nc(N)c3c2C)cc(OC)c1OC,1 µM (active),–
NC(N)=NC(N)=NCCc1ccccc1,inactive,–
CNNCc1ccc(C(=O)NC(C)C)cc1,–,-9.6% (inactive)
OC(Cn1cncn1)(Cn1cncn1)c1ccc(F)cc1F,–,-5.6% (inactive)
CCOC(=O)c1ccc(C#Cc2ccc3c(c2)C(C)(C)CCS3)nc1,–,-28.9% (inactive)
O=c1cc(O)c(Cl)c[nH]1,–,9.25% (inactive)
C1CCC(C(CC2CCCCN2)C2CCCCC2)CC1 (stereo not given),7.94 µM (active),–
CC(C)NCC(O)c1ccc(NS(C)(=O)=O)cc1 (stereo not given),inactive,–
Cc1cccc(N(C)C(=S)Oc2ccc3ccccc3c2)c1,–,2.61% [at 12.8 µM] (inactive)
CC(=O)Oc1ccccc1C(=O)Nc1ncc([N+](=O)[O-])s1,–,1.18% (inactive)
CC[C@H](C)C(=O)O[C@H]1C[C@@H](C)C=C2C=C[C@H](C)[C@H](CC[C@@H]3C[C@@H](O)CC(=O)O3)[C@H]21,–,-13.2% (inactive)
CC(C)OC(=O)C(C(=O)OC(C)C)=C1SC=CS1,–,-2.27% (inactive)
O=S(=O)(O)CCS,–,-0.54% (inactive)
Cc1nnc(NS(=O)(=O)c2ccc(N)cc2)s1,–,-2.28% (inactive)
CNC1CCCN(c2c(F)cc3c(=O)c(C(=O)O)cn(C4CC4)c3c2OC)C1 (stereo not given),–,-1.52% (inactive)
S=P(N1CC1)(N1CC1)N1CC1,–,-8.65% (inactive)
COc1cc2c(Nc3ccc(Br)cc3F)ncnc2cc1OCC1CCN(C)CC1,3.16 µM (active),–
O=c1oc2c(O)c(O)cc3c(=O)oc4c(O)c(O)cc1c4c23,1.41 µM (active),–
N=C(N)c1ccc(OCCCCCOc2ccc(C(=N)N)cc2)cc1,0.891 µM (active),–
